Test systems include HUNK; ICK; IGF1R; INSRR; INSR; IRAK1; IRAK3; IRAK4; ITK; KIT-autoinhibited.
Common to all, as to details: concentration: 1 μM, replicates: in singlicate; n = 1
The next experiment concerns T1, IKK-alpha.
T1 construct: gene CHUK

A further experiment concerns T2, IKK-beta.
T2 construct: gene IKBKB

A further experiment relates to T3, IKK-epsilon.
T3 construct: gene IKBKE

In experiment [1] the test system is JAK1(JH1domain-catalytic).
The test system of experiment [2] is JAK1(JH2domain-pseudokinase).
Experiment [3] deals with JAK2(JH1domain-catalytic).
Experiment [4] deals with JAK3(JH1domain-catalytic).
The next experiment concerns T4, JNK1.
T4 construct: gene MAPK8

The next experiment relates to T5, JNK2.
T5 construct: gene MAPK9

The next experiment concerns T6, JNK3.
T6 construct: gene MAPK10
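Note: KINOMEscan kinase panel screen.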

As for `CN1C(=O)C(Nc2ccc(Cl)c(C(=O)O)c2)=C(c2ccc(Cl)cc2)C1=O` [SB-404290], the “%Inh” value worked out at 32% with HUNK; 20% in the experiment with ICK; 0% in the experiment on IGF1R; 0% with IKK-alpha; 17% with IKK-beta; 0% in the experiment on IKK-epsilon. The “%Inh” value in the experiment with INSRR is 14%; in the experiment with INSR, 0%; in the experiment with IRAK1 it was 0%; in the experiment with IRAK3 it was 0%; in the experiment on IRAK4, 0%; in the experiment on ITK, 4%. In addition, the “%Inh” value in experiment [1] is reported as 0%; in experiment [2], 17%; in experiment [3] it was 8%; in experiment [4] it was 0%; with JNK1 it was 26%; with JNK2 it was 2%. The “%Inh” value amounted to 7% in the experiment with JNK3 and 0% with KIT-autoinhibited.

Regarding `NC(=O)c1nnc2ccccc2c1N`, the “%Inh” value in the experiment with HUNK is given as 0%; with ICK, 13%; in the experiment with IGF1R it was 0%; in the experiment with IKK-alpha it was 27%; in the experiment with IKK-beta, 35%; in the experiment on IKK-epsilon it was 0%. Further, the “%Inh” value in the experiment on INSRR turned out to be 12%; with INSR, 29%; with IRAK1, 54%; with IRAK3 it was 19%; with IRAK4, 33%; in the experiment on ITK, 64%. In addition, the “%Inh” value in [1] is recorded as 4%; in experiment [2], 37%; in [3] it was 58%; in experiment [4], 65%; with JNK1 it was 27%; in the experiment on JNK2 it was 17%. For the same molecule, the “%Inh” value is recorded as 13% in the experiment on JNK3 and 19% in the experiment on KIT-autoinhibited.

On to `Cc1c(O)cccc1Nc1ccnc2ccc(C(F)(F)F)cc12.Cl` [GW466413], for which the “%Inh” value in the experiment with HUNK was 93.4%; in the experiment on ICK, 0%; in the experiment with IGF1R it was 0%; in the experiment on IKK-alpha, 8%; with IKK-beta, 0%; with IKK-epsilon, 0%. Besides, the “%Inh” value in the experiment on INSRR, in the experiment on INSR, in the experiment with IRAK1, in the experiment on IRAK3, in the experiment on IRAK4 and with ITK was 0% each time. Besides, the “%Inh” value was 0% in experiment [1]; 0% in experiment [2]; 6% in experiment [3]; 0% in experiment [4]; 21% in the experiment on JNK1; 4% in the experiment on JNK2. In addition, the “%Inh” value with JNK3 and with KIT-autoinhibited was 0% each time.

On to `Cc1cccc(-c2nc(-c3ccc(S(C)(=O)=O)cc3)sc2-c2ccnc(NCCc3ccccc3)c2)c1`, for which the “%Inh” value in the experiment with HUNK is given as 0%; with ICK, 0%; in the experiment on IGF1R, 15%; in the experiment with IKK-alpha, 0%; in the experiment on IKK-beta, 8%; in the experiment with IKK-epsilon it was 0%. Also, the “%Inh” value in the experiment on INSRR is on record as 3%; in the experiment with INSR it was 7%; in the experiment on IRAK1, 17%; with IRAK3, 0%; with IRAK4 it was 9%; in the experiment with ITK it was 0%. The “%Inh” value in [1] stood at 2%; in experiment [2], 4%; in [3] it was 8%; in experiment [4] it was 0%; in the experiment on JNK1, 0%; with JNK2, 0%. Also, the “%Inh” value in the experiment on JNK3 and with KIT-autoinhibited was 0% each time.

Turning to `Cn1ccc2ncnc(Oc3ccc(Nc4nc5ccccc5[nH]4)cc3)c21`, the “%Inh” value in the experiment with HUNK, in the experiment with ICK, in the experiment on IGF1R, with IKK-alpha, in the experiment on IKK-beta and in the experiment on IKK-epsilon was 0% in each case. For the same molecule, the “%Inh” value turned out to be 17% in the experiment with INSRR; 0% in the experiment with INSR; 0% in the experiment with IRAK1; 0% in the experiment with IRAK3; 0% in the experiment with IRAK4; 3% in the experiment with ITK. Further, the “%Inh” value is 8% in [1]; 0% in experiment [2]; 0% in experiment [3]; 0% in experiment [4]; 0% with JNK1; 0% in the experiment with JNK2. For the same molecule, the “%Inh” value with JNK3 and in the experiment with KIT-autoinhibited was 0% each time.

Consider `COc1cccc(NC(=O)NC2CCN(c3ccnc(Nc4ccc(F)cc4)n3)C2)c1` (centres unmarked) [GSK1379721], for which the “%Inh” value in the experiment on HUNK amounted to 13%; in the experiment on ICK, 25%; in the experiment with IGF1R, 0%; in the experiment with IKK-alpha, 0%; with IKK-beta, 0%; in the experiment on IKK-epsilon, 15%. In addition, the “%Inh” value is listed as 0% in the experiment with INSRR; 14% in the experiment with INSR; 12% in the experiment on IRAK1; 0% with IRAK3; 12% with IRAK4; 0% with ITK. In addition, the “%Inh” value in [1] is 7%; in experiment [2], 0%; in [3], 20%; in experiment [4], 0%; in the experiment on JNK1 it was 0%; in the experiment on JNK2, 4%. In addition, the “%Inh” value in the experiment on JNK3 and in the experiment on KIT-autoinhibited was 0% in each case.

As to `Cl.NC(=O)c1cccc(Nc2nccc(Nc3ccc(Oc4cccc(Cl)c4)c(Cl)c3)n2)c1` [GW659008], the “%Inh” value with HUNK turned out to be 0%; with ICK, 85%; in the experiment with IGF1R, 14%; in the experiment on IKK-alpha, 3%; in the experiment on IKK-beta, 5%; with IKK-epsilon, 0%. The “%Inh” value in the experiment on INSRR was 12%; in the experiment with INSR, 6%; with IRAK1, 0%; with IRAK3 it was 50%; with IRAK4, 0%; in the experiment on ITK, 0%. Besides, the “%Inh” value came to 15% in [1]; 0% in experiment [2]; 84% in experiment [3]; 0% in [4]; 22% with JNK1; 20% in the experiment with JNK2. Further, the entries for the “%Inh” value in the experiment on JNK3 and in the experiment with KIT-autoinhibited were 10% and 0%, respectively.

As to `Cc1cccc(-c2nc(Nc3ccncc3)c3ccccc3n2)n1` [GW855857], the “%Inh” value with HUNK, in the experiment with ICK, in the experiment on IGF1R, with IKK-alpha, with IKK-beta and with IKK-epsilon was 0% throughout. In addition, the “%Inh” value turned out to be 0% with INSRR; 7% with INSR; 0% in the experiment on IRAK1; 21% with IRAK3; 0% in the experiment with IRAK4; 24% in the experiment with ITK. For the same molecule, the “%Inh” value in [1] is reported as 0%; in experiment [2], 74%; in experiment [3] it was 0%; in experiment [4], 0%; in the experiment on JNK1, 0%; in the experiment on JNK2 it was 6%. In addition, the “%Inh” value is given as 21% in the experiment with JNK3 and 0% in the experiment on KIT-autoinhibited.

Regarding `Cc1cc(-c2ccc3c(c2)CC[C@@H](N[C@@H](C)c2ccccc2)C3)cnc1N.Cl` [GW412617], the “%Inh” value in the experiment with HUNK, in the experiment with ICK, in the experiment on IGF1R, with IKK-alpha, in the experiment on IKK-beta and in the experiment on IKK-epsilon was 0% throughout. Also, the “%Inh” value with INSRR is listed as 31%; in the experiment on INSR, 17%; in the experiment on IRAK1 it was 76%; in the experiment with IRAK3, 2%; with IRAK4 it was 71%; in the experiment on ITK, 18%. Further, the “%Inh” value in experiment [1] is 12%; in experiment [2] it was 46%; in experiment [3], 34%; in experiment [4], 0%; in the experiment with JNK1 it was 36%; in the experiment on JNK2, 3%. The results for the “%Inh” value in the experiment on JNK3 and with KIT-autoinhibited were 4% and 0%, respectively.

Take `CS(=O)(=O)c1ccc(-c2c(-c3ncn[nH]3)sc(N3CCOCC3)c2C#N)cc1`: the “%Inh” value with HUNK worked out at 0%; in the experiment on ICK, 0%; in the experiment on IGF1R, 7%; in the experiment on IKK-alpha it was 36%; with IKK-beta, 29%; with IKK-epsilon it was 24%. The “%Inh” value in the experiment with INSRR is 15%; in the experiment on INSR, 0%; with IRAK1, 0%; in the experiment on IRAK3 it was 100%; in the experiment with IRAK4 it was 0%; in the experiment with ITK it was 6%. The “%Inh” value stood at 0% in [1]; 56% in [2]; 0% in [3]; 2% in experiment [4]; 25% in the experiment on JNK1; 0% with JNK2. Further, the “%Inh” value in the experiment on JNK3 is reported as 0%; in the experiment with KIT-autoinhibited, 49%.

Values taken from publication PMC5540273 (PLoS ONE, 2017).
